Experimental data: paper PMC7862700, “An all-to-all approach to the identification of sequence-specific readers for epigenetic DNA modifications on cytosine”

How the values were obtained:
Assay in all cases: DAPPL (digital affinity profiling via proximity ligation, sequencing); 10 mM Tris-HCl pH 7.5, 50 mM NaCl, 1 mM DTT, 4% glycerol, room temperature, 30 min; GST-TFs on glutathione beads, 16-mer random dsDNA library, 0.1% formaldehyde crosslink after washing; high values mean tight binding
Conditions in all cases: protein: recombinant; tags: N-terminal GST; dsDNA, one strand shown
FLI1 = target: T1, FLI1 (Homo sapiens, UniProt Q01543 1-452)
T1 sequence: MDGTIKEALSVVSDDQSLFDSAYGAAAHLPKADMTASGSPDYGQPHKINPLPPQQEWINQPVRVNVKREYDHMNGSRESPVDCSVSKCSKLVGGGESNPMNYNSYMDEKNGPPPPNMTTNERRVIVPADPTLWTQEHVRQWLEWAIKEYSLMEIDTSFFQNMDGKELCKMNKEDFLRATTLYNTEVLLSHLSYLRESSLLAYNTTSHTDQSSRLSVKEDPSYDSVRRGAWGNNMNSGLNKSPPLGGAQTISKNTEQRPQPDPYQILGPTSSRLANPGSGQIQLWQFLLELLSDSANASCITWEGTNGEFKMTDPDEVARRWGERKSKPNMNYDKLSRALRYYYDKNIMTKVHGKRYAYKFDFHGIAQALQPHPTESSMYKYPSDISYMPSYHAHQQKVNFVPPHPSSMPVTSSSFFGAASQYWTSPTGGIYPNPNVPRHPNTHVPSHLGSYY
Procedure, shortened: (§1)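 Sequencing on an Illumina NextSeq500 followed washing, crosslinking with 0.1% formaldehyde, proximity ligation (BsaI/T4 ligase, 1 h, 37 °C) and PCR amplification of pools that had been incubated for 30 min at room temperature with 200 nmole of a random double-stranded 16-mer DNA library in Tris/NaCl/DTT/glycerol buffer. Each pool held DNA-barcoded human transcription factors, expressed in yeast as GST fusions and captured on glutathione beads, plus a tag-only sample. Binding signal is a hexamer's read frequency for a factor divided by its frequency in the tag-only sample.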

ELK1 = target: T2, ELK1 (Homo sapiens, UniProt P19419 1-428)
T2 sequence: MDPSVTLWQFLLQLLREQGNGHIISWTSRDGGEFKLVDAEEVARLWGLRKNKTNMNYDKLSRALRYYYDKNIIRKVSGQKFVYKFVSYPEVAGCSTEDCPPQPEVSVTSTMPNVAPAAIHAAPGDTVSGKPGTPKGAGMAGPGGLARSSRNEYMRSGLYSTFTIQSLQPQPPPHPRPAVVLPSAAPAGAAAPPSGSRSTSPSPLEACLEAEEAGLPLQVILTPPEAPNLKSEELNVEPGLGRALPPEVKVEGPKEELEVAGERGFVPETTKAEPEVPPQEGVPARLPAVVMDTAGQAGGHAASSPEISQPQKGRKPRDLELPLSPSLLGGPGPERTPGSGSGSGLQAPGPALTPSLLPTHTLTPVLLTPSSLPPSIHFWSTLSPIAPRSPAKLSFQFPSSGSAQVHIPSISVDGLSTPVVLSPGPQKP
Procedure, shortened: as §1

GABPA = target: T3, GABPA (Homo sapiens, UniProt Q06546 1-454)
T3 sequence: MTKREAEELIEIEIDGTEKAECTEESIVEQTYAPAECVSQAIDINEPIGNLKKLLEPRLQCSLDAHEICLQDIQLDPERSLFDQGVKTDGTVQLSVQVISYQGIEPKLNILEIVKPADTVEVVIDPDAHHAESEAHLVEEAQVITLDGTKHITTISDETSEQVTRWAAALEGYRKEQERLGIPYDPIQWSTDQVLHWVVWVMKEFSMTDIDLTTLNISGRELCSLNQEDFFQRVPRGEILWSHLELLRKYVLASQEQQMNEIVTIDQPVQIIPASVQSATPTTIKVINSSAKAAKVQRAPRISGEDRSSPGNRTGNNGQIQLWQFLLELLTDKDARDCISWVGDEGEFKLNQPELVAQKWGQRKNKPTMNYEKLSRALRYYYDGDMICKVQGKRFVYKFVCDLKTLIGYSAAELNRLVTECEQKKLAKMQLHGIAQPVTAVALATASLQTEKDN
Procedure, shortened: as §1

ERG = target: T4, ERG (Homo sapiens, UniProt P11308 1-479)
T4 sequence: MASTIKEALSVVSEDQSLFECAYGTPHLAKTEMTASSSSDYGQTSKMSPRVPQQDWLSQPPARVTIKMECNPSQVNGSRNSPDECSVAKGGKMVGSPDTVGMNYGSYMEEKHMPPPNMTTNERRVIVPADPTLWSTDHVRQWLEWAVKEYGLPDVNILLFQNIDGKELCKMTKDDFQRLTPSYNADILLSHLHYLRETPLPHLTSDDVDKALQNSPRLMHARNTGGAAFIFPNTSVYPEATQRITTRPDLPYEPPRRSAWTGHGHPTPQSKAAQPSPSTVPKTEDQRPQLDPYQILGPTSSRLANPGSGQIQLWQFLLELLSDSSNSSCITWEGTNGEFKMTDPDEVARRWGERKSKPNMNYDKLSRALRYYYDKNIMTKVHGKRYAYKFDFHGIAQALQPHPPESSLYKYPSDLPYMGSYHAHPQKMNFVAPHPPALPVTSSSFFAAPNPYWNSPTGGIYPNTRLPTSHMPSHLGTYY
Procedure, shortened: as §1

ELF1 = ELF1 (Homo sapiens, UniProt P32519 1-619)
Chain of ELF1 (P32519 whole entry): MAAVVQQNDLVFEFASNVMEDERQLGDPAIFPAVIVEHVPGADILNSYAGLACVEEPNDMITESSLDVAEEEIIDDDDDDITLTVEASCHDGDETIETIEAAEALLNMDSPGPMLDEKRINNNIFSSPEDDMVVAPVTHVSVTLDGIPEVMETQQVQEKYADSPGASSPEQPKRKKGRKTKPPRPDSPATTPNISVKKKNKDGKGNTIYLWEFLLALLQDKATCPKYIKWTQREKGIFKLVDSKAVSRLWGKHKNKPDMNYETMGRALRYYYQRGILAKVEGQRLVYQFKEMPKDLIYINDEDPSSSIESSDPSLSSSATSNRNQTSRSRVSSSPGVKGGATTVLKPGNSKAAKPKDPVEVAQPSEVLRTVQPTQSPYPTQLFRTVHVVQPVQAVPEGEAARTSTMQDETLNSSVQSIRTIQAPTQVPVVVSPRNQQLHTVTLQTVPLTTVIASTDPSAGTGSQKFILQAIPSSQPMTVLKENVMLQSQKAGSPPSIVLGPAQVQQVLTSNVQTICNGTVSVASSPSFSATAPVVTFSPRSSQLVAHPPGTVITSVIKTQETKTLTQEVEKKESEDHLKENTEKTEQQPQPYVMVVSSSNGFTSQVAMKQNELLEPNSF
Procedure, shortened: as §1

EHF = target: T5, EHF (Homo sapiens, UniProt Q9NZC4 1-300)
T5 sequence: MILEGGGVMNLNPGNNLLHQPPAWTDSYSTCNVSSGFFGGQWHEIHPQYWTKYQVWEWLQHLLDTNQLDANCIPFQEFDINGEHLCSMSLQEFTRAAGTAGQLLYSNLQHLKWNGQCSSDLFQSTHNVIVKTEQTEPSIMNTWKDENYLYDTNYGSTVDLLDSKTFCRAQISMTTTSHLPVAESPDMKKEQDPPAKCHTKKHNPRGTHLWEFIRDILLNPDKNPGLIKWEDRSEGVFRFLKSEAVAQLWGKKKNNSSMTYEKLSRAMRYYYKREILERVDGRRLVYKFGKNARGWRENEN
Procedure, shortened: as §1

SPI1 = SPI1 (Homo sapiens, UniProt P17947 1-270)
Procedure, shortened: as §1

SPIB = SPIB (Homo sapiens, UniProt Q01892 1-262)
Chain of SPIB (Q01892 whole entry): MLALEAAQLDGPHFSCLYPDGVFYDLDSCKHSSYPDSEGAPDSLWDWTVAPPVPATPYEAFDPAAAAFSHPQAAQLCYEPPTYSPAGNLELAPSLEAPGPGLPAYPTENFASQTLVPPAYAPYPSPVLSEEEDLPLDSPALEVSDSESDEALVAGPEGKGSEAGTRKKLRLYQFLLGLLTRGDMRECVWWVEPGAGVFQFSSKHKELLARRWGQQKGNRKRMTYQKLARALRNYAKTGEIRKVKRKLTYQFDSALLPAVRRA
Procedure, shortened: as §1

ELK3 = target: T6, ELK3 (Homo sapiens, UniProt P41970 1-407)
T6 sequence: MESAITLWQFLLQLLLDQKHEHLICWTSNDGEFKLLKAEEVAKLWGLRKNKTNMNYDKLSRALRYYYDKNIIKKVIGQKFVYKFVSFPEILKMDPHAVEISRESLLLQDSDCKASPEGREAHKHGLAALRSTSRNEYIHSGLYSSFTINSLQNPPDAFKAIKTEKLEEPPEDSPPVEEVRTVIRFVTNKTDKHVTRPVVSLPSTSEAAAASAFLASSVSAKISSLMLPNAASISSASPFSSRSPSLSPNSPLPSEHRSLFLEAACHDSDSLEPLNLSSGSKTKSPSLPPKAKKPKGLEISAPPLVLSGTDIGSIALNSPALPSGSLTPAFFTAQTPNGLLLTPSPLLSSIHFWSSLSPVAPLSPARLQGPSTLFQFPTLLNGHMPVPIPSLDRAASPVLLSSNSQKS
Procedure, shortened: as §1

Q: What does the source list for ACTCAT?
A: binding signal (FLI1): 1.47 fold enrichment (6-mer frequency, TF over GST control); binding signal (ELK1): 1.34 fold enrichment (6-mer frequency, TF over GST control); binding signal (GABPA): 1.36 fold enrichment (6-mer frequency, TF over GST control); binding signal (ERG): 1.16 fold enrichment (6-mer frequency, TF over GST control); binding signal (ELF1): 1.33 fold enrichment (6-mer frequency, TF over GST control); binding signal (EHF): 1.25 fold enrichment (6-mer frequency, TF over GST control); binding signal (SPI1): 1.23 fold enrichment (6-mer frequency, TF over GST control); binding signal (SPIB): 1.35 fold enrichment (6-mer frequency, TF over GST control); binding signal (ELK3): 1.34 fold enrichment (6-mer frequency, TF over GST control)

Q: What does the source list for GCAAAA?
A: binding signal (FLI1): 1.04 fold enrichment (6-mer frequency, TF over GST control); binding signal (ELK1): 1.08 fold enrichment (6-mer frequency, TF over GST control); binding signal (GABPA): 1.08 fold enrichment (6-mer frequency, TF over GST control); binding signal (ERG): 1.05 fold enrichment (6-mer frequency, TF over GST control); binding signal (ELF1): 1.09 fold enrichment (6-mer frequency, TF over GST control); binding signal (EHF): 1.14 fold enrichment (6-mer frequency, TF over GST control); binding signal (SPI1): 1.16 fold enrichment (6-mer frequency, TF over GST control); binding signal (SPIB): 1.13 fold enrichment (6-mer frequency, TF over GST control); binding signal (ELK3): 1.15 fold enrichment (6-mer frequency, TF over GST control)

Q: Which binding signal (FLI1) does the source give for AATAAC here?
A: 1.31 fold enrichment (6-mer frequency, TF over GST control)

Q: And the binding signal (ELK1)?
A: 1.33 fold enrichment (6-mer frequency, TF over GST control)

Q: What about the binding signal (GABPA) of the same sequence?
A: 1.3 fold enrichment (6-mer frequency, TF over GST control)

Q: What about the binding signal (ERG) of the same sequence?
A: 1.27 fold enrichment (6-mer frequency, TF over GST control)

Q: What about the binding signal (ELF1) of the same sequence?
A: 1.23 fold enrichment (6-mer frequency, TF over GST control)

Q: And the binding signal (EHF)?
A: 1.26 fold enrichment (6-mer frequency, TF over GST control)

Q: What about the binding signal (SPI1) of the same sequence?
A: 1.18 fold enrichment (6-mer frequency, TF over GST control)

Q: What about the binding signal (SPIB) of the same sequence?
A: 1.37 fold enrichment (6-mer frequency, TF over GST control)

Q: And the binding signal (ELK3)?
A: 1.33 fold enrichment (6-mer frequency, TF over GST control)

Q: What does the source list for ATTACT?
A: binding signal (FLI1): 1.3 fold enrichment (6-mer frequency, TF over GST control); binding signal (ELK1): 1.12 fold enrichment (6-mer frequency, TF over GST control); binding signal (GABPA): 1.29 fold enrichment (6-mer frequency, TF over GST control); binding signal (ERG): 1.22 fold enrichment (6-mer frequency, TF over GST control); binding signal (ELF1): 1.28 fold enrichment (6-mer frequency, TF over GST control); binding signal (EHF): 1.27 fold enrichment (6-mer frequency, TF over GST control); binding signal (SPI1): 1.28 fold enrichment (6-mer frequency, TF over GST control); binding signal (SPIB): 1.33 fold enrichment (6-mer frequency, TF over GST control); binding signal (ELK3): 1.24 fold enrichment (6-mer frequency, TF over GST control)

Q: With CTTGAC as the sequence, how does the binding signal (FLI1) read?
A: 1.17 fold enrichment (6-mer frequency, TF over GST control)

Q: What about the binding signal (ELK1) of the same sequence?
A: 1.3 fold enrichment (6-mer frequency, TF over GST control)

Q: And the binding signal (GABPA)?
A: 1.3 fold enrichment (6-mer frequency, TF over GST control)

Q: And the binding signal (ERG)?
A: 1.2 fold enrichment (6-mer frequency, TF over GST control)

Q: What about the binding signal (ELF1) of the same sequence?
A: 1.2 fold enrichment (6-mer frequency, TF over GST control)

Q: And the binding signal (EHF)?
A: 1.14 fold enrichment (6-mer frequency, TF over GST control)

Q: What about the binding signal (SPI1) of the same sequence?
A: 1.18 fold enrichment (6-mer frequency, TF over GST control)

Q: And the binding signal (SPIB)?
A: 1.19 fold enrichment (6-mer frequency, TF over GST control)

Q: And the binding signal (ELK3)?
A: 1.23 fold enrichment (6-mer frequency, TF over GST control)

Q: With TCCGGA as the sequence, how does the binding signal (FLI1) read?
A: 2.58 fold enrichment (6-mer frequency, TF over GST control)

Q: What about the binding signal (ELK1) of the same sequence?
A: 2.53 fold enrichment (6-mer frequency, TF over GST control)

Q: And the binding signal (GABPA)?
A: 2.37 fold enrichment (6-mer frequency, TF over GST control)

Q: What about the binding signal (ERG) of the same sequence?
A: 3.19 fold enrichment (6-mer frequency, TF over GST control)

Q: What about the binding signal (ELF1) of the same sequence?
A: 2.3 fold enrichment (6-mer frequency, TF over GST control)

Q: And the binding signal (EHF)?
A: 2.86 fold enrichment (6-mer frequency, TF over GST control)

Q: What about the binding signal (SPI1) of the same sequence?
A: 2.39 fold enrichment (6-mer frequency, TF over GST control)

Q: What about the binding signal (SPIB) of the same sequence?
A: 2.69 fold enrichment (6-mer frequency, TF over GST control)

Q: What about the binding signal (ELK3) of the same sequence?
A: 2.67 fold enrichment (6-mer frequency, TF over GST control)

Q: Which results are given for TTCATC?
A: binding signal (FLI1): 1.36 fold enrichment (6-mer frequency, TF over GST control); binding signal (ELK1): 1.28 fold enrichment (6-mer frequency, TF over GST control); binding signal (GABPA): 1.29 fold enrichment (6-mer frequency, TF over GST control); binding signal (ERG): 1.22 fold enrichment (6-mer frequency, TF over GST control); binding signal (ELF1): 1.27 fold enrichment (6-mer frequency, TF over GST control); binding signal (EHF): 1.14 fold enrichment (6-mer frequency, TF over GST control); binding signal (SPI1): 1.27 fold enrichment (6-mer frequency, TF over GST control); binding signal (SPIB): 1.28 fold enrichment (6-mer frequency, TF over GST control); binding signal (ELK3): 1.32 fold enrichment (6-mer frequency, TF over GST control)
